# Results: PubChem BioAssay AID504329 (Southern Research Specialized Biocontainment Screening …, 2011)
# Among all 340,000 compounds or so, about 1,000 (0.29%) were called active. No stated cut-off is given here; in the data, inconclusive means inhibition above about 27% without an active follow-up result; inactive means below that. The list is a sample of the results. Entries with a potency or affinity are not part of this list.
# Experiment: H1N1 influenza NS1A inhibitors, functional cell based assay (AID 504329)
# Conditions: percent inhibition, at 12.5 µM, stronger effect = higher value
row,SMILES,inhibition
1,O=C(C1=C[C@H](c2ccc3c(c2)OCO3)C[C@H](OCCCCO)O1)N1CCOCC1,-1.7% (inactive)
2,O=C(c1cc2cc(F)ccc2[nH]1)N1CCCC(Nc2ccc(F)cc2)C1 (configuration not stated),9.28% (inactive)
3,CCc1ccc(S(=O)(=O)/N=C2\C=C(NS(=O)(=O)c3ccccc3)C(=O)c3ccccc32)cc1,11.2% (inactive)
4,CCc1ccc(S(=O)(=O)/N=C2\C=C(Nc3ccc(C(=O)O)cc3)C(=O)c3ccccc32)cc1,25.1% (inactive)
5,CC(C)(C)c1ccc(S(=O)(=O)/N=C2\C=C(NS(=O)(=O)c3ccccc3)C(=O)c3ccccc32)cc1,11.3% (inactive)
6,CC(C)c1ccc(S(=O)(=O)/N=C2\C=C(NS(=O)(=O)c3ccccc3)C(=O)c3ccccc32)cc1,14.3% (inactive)
7,Cc1ccc(S(=O)(=O)Nc2c(NC3CCCCC3)c3ccccc3oc2=O)c(C)c1,0.02% (inactive)
8,Cc1ccn(CCC(=O)N2CCCC(CCC(=O)N3CCN(c4ccccn4)CC3)C2)n1 (configuration not stated),-2.86% (inactive)
9,Cc1cc(C)c(NC(=O)CNC(=O)COC(=O)CNC(=O)c2ccc(Cl)cc2Cl)c(C)c1,-0.98% (inactive)
10,CCOC(=O)N1CCC(NS(=O)(=O)c2cc(Br)cc3c2N(C(=O)CC)CC3)CC1,7.36% (inactive)
11,Cc1ccc(Nc2c(-c3ccccn3)nc3cc(C)ccn23)cc1,53% (inactive)
12,Cc1ccn2c(Nc3ccccc3)c(-c3ccccn3)nc2c1,-0.92% (inactive)
13,Cc1ccccc1Nc1c(-c2ccccn2)nc2c(C)cccn12,-0.06% (inactive)
14,Cc1cccc(C)c1Nc1c(-c2ccccn2)nc2ccccn12,29.7% (inactive)
15,CCOC(=O)CN(C(=O)c1snc(C(N)=O)c1N)C(C(=O)NC1CCCCC1)c1ccc(F)cc1 (configuration not stated),1.16% (inactive)
16,COc1ccc(C(=O)N/C(=C\c2cn(C)c3ccccc23)C(=O)NCCCn2ccnc2)cc1OC,4.02% (inactive)
17,O=C(NCCc1ccc(Cl)cc1)C(=O)c1c[nH]c2ccccc12,-31.4% (inactive)
18,O=C(Nc1ccc(N2CCOCC2)cc1)C1CCCCN1S(=O)(=O)c1ccccc1 (configuration not stated),-25.6% (inactive)
19,c1ccc(CN2CCNCC2)nc1,2.99% (inactive)
20,c1cc(CNCCN2CCNCC2)ccn1,-2.65% (inactive)
21,CN(CCCNC(=O)CCC(=O)N1CCOc2ccc(Cl)cc21)Cc1ccccc1,3.8% (inactive)

row,SMILES,inhibition
1,O=C(CN1C(=O)NC2(CCc3ccccc32)C1=O)c1cccs1 (configuration not stated),-5.04% (inactive)
2,COc1ccc(CCN=Cc2ccccc2O)cc1OC,-18.6% (inactive)
3,CCc1ccc2[nH]c3nc(N/N=C/c4ccc(O)cc4O)nnc3c2c1,1.89% (inactive)
4,COc1ccc(Cc2nnc(SC)[nH]c2=O)cc1OC,-0.91% (inactive)
5,COc1ccc(/C=N/Nc2nnc(Cc3ccc(OC)c(OC)c3)c(=O)[nH]2)cc1OC,-2.26% (inactive)
6,COc1ccc(Cc2nc3ccccc3n2CC(=O)N/N=C/c2ccc(C)cc2O)cc1OC,1.09% (inactive)
7,COc1ccc(Cc2nccc3cc(OC)c(OC)cc23)cc1OC,0.89% (inactive)
8,COc1ccc(/C=N/Nc2nnc(Cc3ccc(OC)c(OC)c3)c(=O)[nH]2)cc1,12.1% (inactive)
9,COc1ccccc1/C=N/Nc1nc(C)cc(C)n1,-18.3% (inactive)
10,COc1ccc(NC2c3ccccc3C(=O)N2c2ccccn2)cc1Cl (configuration not stated),25% (inactive)
11,Cn1c(=O)c(=O)n(C)c2cc(S(=O)(=O)NCc3ccc(Cl)cc3)ccc21,-12% (inactive)
12,O=C(CSc1ccccc1)NNC(=O)c1ccncc1,-1.89% (inactive)
13,CC(C)CC(=O)Nc1nnc(S(=O)(=O)Nc2ccccc2)s1,0.61% (inactive)
14,CCCCn1c(=O)[nH]c(=O)c2c1nc(-c1ccccc1OC(F)F)n2C,-2.54% (inactive)
15,Cc1ccc(NCC(=O)N/N=C/c2cccn2C)cc1,1.43% (inactive)
16,Cc1cc(N2CCN(CC(O)C(F)(F)F)CC2)c2ccccc2n1 (configuration not stated),15.7% (inactive)
17,CCC(CO)Oc1cc(NCc2cccc(C(F)(F)F)c2)c2ncn(C(C)C)c2c1 (configuration not stated),-6.24% (inactive)
18,COCCN(CC1CCCN(C2Cc3ccccc3C2)C1)C(=O)CCC(C)=O (configuration not stated),-22.6% (inactive)
19,CN(CC(=O)Nc1ccc(Cl)cc1F)C1=NS(=O)(=O)c2ccccc21,5.4% (inactive)
20,COc1ccc(S(=O)(=O)Nc2ccc(NC(C)=O)cc2)cc1[N+](=O)[O-],9.65% (inactive)
21,Clc1ccc(CNc2ccc(N3CCN(Cc4ccccc4)CC3)cc2)cc1,20.5% (inactive)

row,SMILES,inhibition
1,CCOc1c(Cl)cc(CNc2ccc(N3CCCC3)cc2)cc1OC,15.9% (inactive)
2,COc1cc(CNc2ccc(N3CCCC3)cc2)cc(Cl)c1OC,21.3% (inactive)
3,CCOc1ccc(CNc2ccc(N3CCCC3)cc2)cc1,21.7% (inactive)
4,COc1ccc(C(=O)Nc2ccc(N3CCN(C(=O)C(C)C)CC3)cc2)cc1[N+](=O)[O-],-5.48% (inactive)
5,CCOC(=O)C1CCCN(CCC(=O)Nc2ccc(F)c(F)c2)C1 (configuration not stated),-6.65% (inactive)
6,c1ccc(CSC2=NCCCN2)cc1,5.1% (inactive)
7,Cc1ccc(NC(=O)CSc2nc3ccccc3c(=O)n2CCCC(=O)N2CCCC2)cc1,-0.44% (inactive)
8,CC1=NN(c2cccc(F)c2)C(=O)/C1=C/c1ccc(N(C)C)cc1,15.2% (inactive)
9,CCN(CC)c1ccc(/C=C2/C(=O)ON=C2C)cc1,22.3% (inactive)
10,COc1ccc(NC(=O)CN(C)CC(=O)NCCc2ccc(F)cc2)cc1,-13.6% (inactive)
11,COCCN(Cc1cc2cccc(C)c2n2nnnc12)C(=O)C(F)(F)F,-4.57% (inactive)
12,CN(CCc1cn[nH]c1)Cc1nc(Cc2ccccc2)no1,3.23% (inactive)
13,COc1ccc(C(=O)Oc2c(CN3CCOCC3)cc(Cl)c3cccnc23)cc1,6.29% (inactive)
14,Oc1c(CN2CCOCC2)cc(-c2ccccc2)cc1CN1CCOCC1,9.91% (inactive)
15,COc1cc(OC)cc(C(=O)Oc2c(CN3CCOCC3)cc(Cl)c3cccnc23)c1,-7.03% (inactive)
16,Oc1c(CN2CCOCC2)cc(CN2CCOCC2)cc1CN1CCOCC1,-23.8% (inactive)
17,COc1ccc(CN2CCN(C)CC2)cc1OCc1ccccc1,0.12% (inactive)
18,O=C(Oc1c(CN2CCOCC2)cc(Cl)c2cccnc12)c1ccccc1Cl,13.5% (inactive)
19,O=C(Oc1c(CN2CCOCC2)cc(Cl)c2cccnc12)c1ccccc1,-7.41% (inactive)
20,CN1CCN(Cc2ccc(OCc3ccccc3)cc2)CC1,-2.13% (inactive)
